Molecules are shown by their SMILES. The panel holds about 79,000 compounds, 15% with a hit somewhere; the sample as a whole holds those more often. Values without a mark were called inactive. Activity calls are given as the source filed them. Cut-off read from the data, not from the text of the source: active = growth inhibition above about 70%; inactive = the rest.

Test [1] is described as follows: NCI Yeast Anticancer Drug Screen. Data for the rad50 strain (AID 155).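 Note: 0% = growth of vehicle-only cultures of the same strain.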 The settings on record: S. cerevisiae rad50 strain growth inhibition; at 50.0 µM; stronger effect = higher value. The method in brief: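 Relative growth inhibition (compound vs vehicle) was measured in yeast with a defined repair-gene alteration.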
Test [2] can be described thus: NCI Yeast Anticancer Drug Screen. Data for the mec2-1 strain (AID 157). The note with it: S. cerevisiae mec2-1 strain, at 50.0 µM, stronger effect = higher value. The method in brief:
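Vehicle-treated cultures served as reference for growth inhibition of compound-exposed mec2-1 yeast.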

Test [3] is described as follows: NCI Yeast Anticancer Drug Screen. Data for the sgs1 mgt1 strain (AID 161).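 Note: 0% = growth of cultures given vehicle only.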 The note with it: S. cerevisiae sgs1 mgt1 strain, at 50.0 µM, stronger effect = higher value. The method in brief: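 Read-out: growth inhibition vs vehicle controls. Cells: mutant yeast strain deficient in DNA damage repair.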
Test [4] is described as follows: NCI Yeast Anticancer Drug Screen. Data for the cln2 rad14 strain (AID 165).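 Note: 0% = growth equal to vehicle treated cultures.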 The settings on record: S. cerevisiae cln2 rad14 strain, at 50.0 µM, stronger effect = higher value. The method in brief: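 Each compound was tested on cln2 rad14 yeast. Inhibition of growth was calculated against vehicle-exposed controls.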
Test [5] in a line: NCI Yeast Anticancer Drug Screen. Data for the bub3 strain (AID 167). The note with it: S. cerevisiae bub3 mutant strain, at 50.0 µM, stronger effect = higher value. The method in brief:
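Screening used yeast with an engineered genetic alteration affecting cell cycle control. Compound-exposed cultures were compared with vehicle cultures, and reduced growth was taken as inhibition.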

A short description of test [6]: NCI Yeast Anticancer Drug Screen. Data for the mlh1 rad18 strain (AID 175). The settings on record: S. cerevisiae mlh1 rad18 strain growth inhibition; at 50.0 µM; stronger effect = higher value. The method in brief: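 Vehicle-treated cultures served as the reference for growth inhibition in a yeast strain carrying DNA damage repair alterations exposed to each compound.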

As for `CC(=O)OC1CC2(c3ccccc3)C(=O)c3ccccc3N2O1` (stereo not given), the growth inhibition in test [1] was 27.2%; in test [2], -16.6%; in test [3], -11.8%; in test [4] it was -12.7%; in test [5], 10.2%; in test [6], 19.6%.

For the compound `CC1=CC(=O)C(c2ccccc2)CC1` (stereo not given), the growth inhibition in test [1] is -0.2%; in test [2], -5.65%; in test [3], 14.8%; in test [4], -32.7%; in test [5], -0.75%; in test [6], -5.3%.

Take `NS(=O)(=O)c1ccc(Nc2c3ccccc3nc3cc(Cl)ccc23)cc1`: the growth inhibition was 25.6% in test [1]; -17.8% in test [2]; 6.9% in test [3]; 3.3% in test [4]; -8.5% in test [5]; -13.3% in test [6].

Consider `CC1C(C)(C)P(=O)(OCCOP2(=O)C(C)(C)C(C)C2(C)C)C1(C)C` (stereo not given), for which the growth inhibition in test [1] was 35%; in test [2] it was -0.85%; in test [3] it was 22.2%; in test [4], -9.6%; in test [5], 3.75%; in test [6] it was 7.25%.

With `CC1(C)CC(C(N)=O)C(=O)O1` (stereo not given), the growth inhibition was -17.4% in test [1]; -4.15% in test [2]; -21.6% in test [3]; -25.9% in test [4]; 5.1% in test [5]; -2.4% in test [6].

As for `CN(C)S(=O)(=O)c1nc2nc[nH]c(=O)c2[nH]1`, the growth inhibition was -3.2% in test [1]; -20.4% in test [2]; -3.8% in test [3]; -15.9% in test [4]; -8.55% in test [5]; -22.9% in test [6].

For `Cc1cc(C)nc(C)c1.[Cl-].[Cl-].[Cl-].[Cl-].[Pt+2]`, the growth inhibition was 8.9% in test [1]; 9.25% in test [2]; -7.5% in test [3]; 7.4% in test [4]; 2.6% in test [5]; 7.1% in test [6].

With `N#Cc1ccc(Oc2ccc(C#N)cc2)cc1`, the growth inhibition in test [1] was 12.2%; in test [2] it was -19.6%; in test [3], -8.45%; in test [4] it was 18.4%; in test [5], -0.4%; in test [6] it was -1.1%.

With `COc1ccc(C(CN(C)C(C)C)OC(=O)C(c2ccccc2)c2ccccc2)cc1OC` (stereo not given), the growth inhibition in test [1] was -14.1%; in test [2], -6.85%; in test [3] it was -12.6%; in test [4], -8.25%; in test [5] it was 1.25%; in test [6], -17.5%.

For `Nc1nc(C=O)c(CCc2ccccc2)c(=O)[nH]1`, the growth inhibition in test [1] was 6.8%; in test [2] it was 8.95%; in test [3] it was -7.8%; in test [4], -28.7%; in test [5], -11%; in test [6], -12.4%.

`Cn1c(=O)c2[nH]c([N+](=O)[O-])nc2n(C)c1=O`: the growth inhibition was 23.4% in test [1]; -10% in test [2]; -0.3% in test [3]; 13.6% in test [4]; -20.1% in test [5]; 25.8% in test [6].

On to `O=C1c2ccccc2-c2nc(-c3ccccc3)cc3c2c1nc1ccccc13`, for which the growth inhibition was 79% (active) in test [1]; 51.7% in test [2]; 67.2% in test [3]; 64.8% in test [4]; 75% (active) in test [5]; -7.15% in test [6].

As to `C/C=C(/C)C(=O)OC1CC(C)=CC(OC(=O)/C(C)=C\C)[C@]2(C)C1[C@](O)(C(C)C)C[C@H]2OC(C)=O` (stereo not given in full), the growth inhibition is 41% in test [1]; 20.6% in test [2]; 28.2% in test [3]; 30.2% in test [4]; 24.9% in test [5]; 49.4% in test [6].

As to `CCOC(=O)c1ccc(-c2ccc(C(=O)OCC)cc2[N+](=O)[O-])c([N+](=O)[O-])c1`, the growth inhibition in test [1] is 14.8%; in test [2] it was 12.8%; in test [3], 11.8%; in test [4], 17%; in test [5], 9.7%; in test [6], 15%.

As for `COc1cc(Nc2nc3ccccc3nc2-c2cccs2)cc(OC)c1OC`, the growth inhibition was 4.8% in test [1]; 14% in test [2]; 29.6% in test [3]; 29.8% in test [4]; 26.1% in test [5]; 6% in test [6].

In the case of `CCc1n[nH]c(=O)n1N1C(=O)C2CCCCC2C1=O` (stereo not given), the growth inhibition in test [1] was 16.1%; in test [2], -20.5%; in test [3] it was 35.1%; in test [4], 6.5%; in test [5] it was 3.2%; in test [6], -25.9%.

For the compound `OCC(O)C(O)C(O)C(O)CNC(CO)(CO)CO` (stereo not given), the growth inhibition was 9.9% in test [1]; 13.3% in test [2]; 18.6% in test [3]; -1.45% in test [4]; 16.6% in test [5]; 27.5% in test [6].

Turning to `Cc1cc(Cl)ccc1N=NC(=O)NNc1ccc(Cl)cc1C`, the growth inhibition in test [1] was 35.2%; in test [2], -15.2%; in test [3] it was -7.05%; in test [4], -21.9%; in test [5] it was -7.2%; in test [6], -19.5%.

For `CCCCNc1ccc(S(=O)(=O)c2ccc(NCCCC)c([N+](=O)[O-])c2)cc1[N+](=O)[O-]`, the growth inhibition is 19.6% in test [1]; 6.6% in test [2]; 15.2% in test [3]; -1.4% in test [4]; 2.35% in test [5]; -9.8% in test [6].

Regarding `CCOC(=O)C1C/C2=C(/CCCCCCCCCC2)SCCCS1` (stereo not given), the growth inhibition is 4.35% in test [1]; 5.2% in test [2]; -9% in test [3]; 2.15% in test [4]; -13.7% in test [5]; -23.7% in test [6].

(Values after PubChem BioAssay (NCI).)
